# Values joined by “and” are separate entries in the source; they are usually repeats but may differ in a detail not shown here. Identical values can stand only once. Records with an inconclusive call do not appear. Active and inactive are the calls of the source. The call rests on the fitted dose curve.
# Target: Thyrotropin receptor (Homo sapiens) (UniProt P16473)
# Assay: qHTS assay to identify small molecule agonists of the thyroid stimulating hormone receptor (TSHR) signaling pathway (AID 1224843); further: nearly all actives have a fitted effect of over 45% in size
# Settings: TSHR-HEK293 cells, cAMP HTRF, agonist mode, 30 min; series mostly up to 92.4 µM; activation: at the top concentration
# How it was run: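 Cell line HEK293 with TSHR; density 800/well. Exposure 30 min RT. Readout HTRF cAMP (cAMP-d2/anti-cAMP-cryptate), 1 h RT before reading.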
# On the % scale 0 is the no-effect control and ±100 the full control effect; potency means the concentration at half of the fitted maximal effect.
# Sequence of Thyrotropin receptor (Homo sapiens) (P16473 whole entry, looked up): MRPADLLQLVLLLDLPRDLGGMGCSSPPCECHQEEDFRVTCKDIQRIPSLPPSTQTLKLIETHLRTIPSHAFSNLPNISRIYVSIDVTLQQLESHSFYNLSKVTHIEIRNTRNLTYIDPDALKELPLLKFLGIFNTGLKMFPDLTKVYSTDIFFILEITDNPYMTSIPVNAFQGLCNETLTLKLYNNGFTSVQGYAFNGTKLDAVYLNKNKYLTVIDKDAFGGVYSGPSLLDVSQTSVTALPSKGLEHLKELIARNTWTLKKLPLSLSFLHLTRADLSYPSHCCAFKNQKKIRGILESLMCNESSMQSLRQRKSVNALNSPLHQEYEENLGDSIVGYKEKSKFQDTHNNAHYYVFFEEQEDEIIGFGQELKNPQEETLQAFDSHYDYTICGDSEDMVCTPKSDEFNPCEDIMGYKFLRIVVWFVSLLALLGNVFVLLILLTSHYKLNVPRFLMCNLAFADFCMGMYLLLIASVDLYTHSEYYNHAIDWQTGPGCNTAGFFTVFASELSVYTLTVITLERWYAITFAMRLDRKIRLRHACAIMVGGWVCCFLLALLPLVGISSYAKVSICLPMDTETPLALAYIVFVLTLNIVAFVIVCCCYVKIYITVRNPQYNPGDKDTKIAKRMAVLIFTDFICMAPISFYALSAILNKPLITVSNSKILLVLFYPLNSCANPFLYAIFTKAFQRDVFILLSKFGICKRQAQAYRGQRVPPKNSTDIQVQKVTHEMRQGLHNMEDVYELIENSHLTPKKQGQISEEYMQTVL
Compound,Potency,activation
C=CC(=O)OCC(CO)(COC(=O)C=C)COC(=O)C=C,6.13 µM (active) and 9.69 µM (active),
Cc1nc(-c2ccc3c(c2)CCN(CCC2CCC(NC(=O)/C=C/c4ccc(F)cc4)CC2)CC3)no1 (stereo not drawn),,2.76% [at 42.5 µM] (inactive)
CNC(=O)c1ccccc1,,0.0626% (inactive)
Oc1ccc2c(c1)-c1ccccc1C2,,9.94% (inactive)
CCC(CN)=C(c1ccccc1)c1ccccc1,,-13.4% [at 42.5 µM] (inactive)
NC(=O)CC[C@@H]1NC(=O)[C@H](Cc2ccccc2)NC(=O)[C@H](Cc2ccc(O)cc2)NC(=O)CCSSC[C@@H](C(=O)N2CCC[C@H]2C(=O)N[C@@H](CCCN=C(N)N)C(=O)NCC(N)=O)NC(=O)[C@H](CC(N)=O)NC1=O,,7.26% [at 42.5 µM] (inactive)
O=c1cccccc1O,,-9.65% (inactive)
CCCC(=O)OC[C@@H](OC(=O)CCC)[C@@H](OC(=O)CCC)[C@H](Cn1c2nc(=O)[nH]c(=O)c-2nc2cc(C)c(C)cc21)OC(=O)CCC,,3.93% [at 42.5 µM] (inactive)
Nc1ccc(N)c2ccccc12,,5.73% (inactive)
Cc1cccc(S(=O)(=O)O)c1C,,0.723% (inactive)
COC(=O)c1cc(Cl)ccc1OC,,-0.01% [at 42.5 µM] (inactive)
CC[C@@]1(O)C(=O)OCc2c1cc1n(c2=O)Cc2c-1nc1ccccc1c2/C=N/OC(C)(C)C,,-4.84% [at 42.5 µM] (inactive)
O=C(c1ccc(F)cc1)C1CCN(CCn2c(=O)[nH]c3ccccc3c2=O)CC1,,-9.39% [at 42.5 µM] (inactive)
CCCCCCCC[P+](CCCCCCCC)(CCCCCCCC)CCCCCCCC,,-18.4% (inactive)
CCCCCCCCCCCC[N+](C)(C)CCCCCCCCCCCC,24.3 µM (active),
CC(C)C(C)(C)C(C)(C)C(C)(C)S,,0.929% (inactive)
C[C@@H](NCCCc1cccc(C(F)(F)F)c1)c1cccc2ccccc12,,7.7% [at 42.5 µM] (inactive)
O=C(c1ccc(O)cc1O)c1ccc(O)cc1O,inactive,

# Source: PubChem BioAssay (Tox21)
